# Measured values: PubChem BioAssay (NCI)
# About 83,000 compounds went through this panel and 20% of them were active in at least one assay; those are over-represented in the sample as a whole.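 The endpoint reported here, percent growth, reads 100 for growth as untreated, 0 for no net growth and -100 for all cells dead.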 Values without a mark were called inactive. Activity calls are given as the source filed them. How the source made its calls: active means growth percent below 10; inactive means the rest.
# Tests used:
# Assay in all cases: NCI-60 one-dose screen, 48 h (100 = growth as untreated, 0 = no growth, -100 = all killed)
# Settings in all cases: 10 µM
# HCT-15 colon = tested on: HCT-15 colon
# HT29 colon = tested on: HT29 colon
# SNB-75 CNS = tested on: SNB-75 CNS
# SNB-19 CNS = tested on: SNB-19 CNS
# U251 CNS = tested on: U251 CNS
# SK-MEL-5 melanoma = tested on: SK-MEL-5 melanoma
# UACC-62 melanoma = tested on: UACC-62 melanoma
# LOX IMVI melanoma = tested on: LOX IMVI melanoma
# SK-MEL-28 melanoma = tested on: SK-MEL-28 melanoma
# SK-MEL-2 melanoma = tested on: SK-MEL-2 melanoma
# EKVX NSCLC = tested on: EKVX NSCLC
# SN12C renal = tested on: SN12C renal
# UO-31 renal = tested on: UO-31 renal
# TK-10 renal = tested on: TK-10 renal
# ACHN renal = tested on: ACHN renal
# CAKI-1 renal = tested on: CAKI-1 renal
# MOLT-4 leukemia = tested on: MOLT-4 leukemia
# PC-3 prostate = tested on: PC-3 prostate
# A498 renal = tested on: A498 renal
# CCRF-CEM leukemia = tested on: CCRF-CEM leukemia
SMILES,growth (HCT-15 colon),growth (HT29 colon),growth (SNB-75 CNS),growth (SNB-19 CNS),growth (U251 CNS),growth (SK-MEL-5 melanoma),growth (UACC-62 melanoma),growth (LOX IMVI melanoma),growth (SK-MEL-28 melanoma),growth (SK-MEL-2 melanoma),growth (EKVX NSCLC),growth (SN12C renal),growth (UO-31 renal),growth (TK-10 renal),growth (ACHN renal),growth (CAKI-1 renal) [%],growth (MOLT-4 leukemia),growth (PC-3 prostate),growth (A498 renal),growth (CCRF-CEM leukemia)
COc1cc2c3c(n(C4CCN(C)CC4)c(=O)c2cc1OC)-c1cc2c(cc1C3=O)OCO2,71.5%,39.7%,60.1%,59.6%,35.5%,57.7%,-25.6% (active),8.68% (active),107%,80.8%,69.4%,43.4%,52.4%,86.9%,57.2%,75.6,29.5%,,,
c1cncc(-c2csc(-c3c[nH]c4ccccc34)n2)c1,85.4%,92.4%,63.7%,95.5%,90.9%,84.5%,88.7%,87%,,97.3%,50.6%,85.9%,66.5%,125%,88%,88.3,79.8%,,,
CCNc1nc(C(F)(F)F)nc2c1sc(=S)n2-c1ccccc1,94.7%,88.8%,99.2%,107%,93.3%,87.6%,93.9%,88.6%,112%,88.1%,86.1%,100%,104%,88.8%,93.1%,93.6,81.8%,,,
Nc1ccccc1NC(=O)c1ccc(CCCC(=O)Nc2ccc(C3CC3N)cc2)cc1 (centres undefined),87.4%,9.38% (active),66.4%,49.7%,4.65% (active),-41.1% (active),-24.8% (active),12.8%,18%,-4.46% (active),53.5%,43.8%,62.8%,8.6% (active),52%,96.2,22.6%,,,
NC1=CC(=O)C(=O)c2cccnc21,66.7%,103%,45.5%,66.5%,,21%,88.3%,25.9%,83.7%,77.9%,98.3%,70%,47.8%,113%,60.1%,83.1,106%,78.2%,92.6%,82.9%
CC(=O)N[C@H](C(=O)N[C@@H](CCCNC(=N)N)C(=O)N[C@@H](CCCCN)C(=O)N[C@@H](CCCNC(=N)N)C(=O)N[C@]1(C)CCCCCC/C=C\CCC[C@@](C)(C(=O)N[C@@H](CCCNC(=N)N)C(=O)N[C@@H](CCC(=O)O)C(=O)N[C@@H](CC(C)C)C(=O)N[C@H](C(=O)N[C@@H](CCC(=O)O)C(N)=O)C(C)C)NC(=O)[C@H](CCC(N)=O)NC(=O)[C@H](CC(C)C)NC(=O)[C@H](CC(C)C)NC(=O)[C@H](CCCNC(=N)N)NC(=O)[C@H](CCCNC(=N)N)NC(=O)[C@H](CC(C)C)NC1=O)C(C)C,-10.8% (active),15.7%,2.79% (active),6.45% (active),,-68.8% (active),-43.3% (active),29.4%,-29.7% (active),53.5%,-22.3% (active),-41.3% (active),50.1%,-43% (active),9.21% (active),16.1,,-4.64% (active),1.28% (active),
COc1ccc(-c2nn(-c3cccc(Cl)c3)cc2-c2nc(N)[nH]c(=O)c2C#N)cc1,65.4%,86.5%,68.9%,60.3%,,67.6%,58.8%,63%,90.4%,70.9%,31.8%,84.9%,29.7%,110%,87.5%,30.6,53.7%,75.5%,,61.6%
COC(=O)c1cc2oc(/C=C3/SC(=S)N(N)C3=O)cc2n1Cc1ccccc1,47%,63%,29.3%,84.5%,,45.4%,50.6%,34.6%,-71.4% (active),-14% (active),55.8%,63.5%,-22.1% (active),-4.58% (active),48.5%,60.2,4.64% (active),-3.5% (active),-76.4% (active),6.84% (active)
N#Cc1ccc(C(=O)CSc2nccc(Nc3ccc(C(=O)O)cc3)n2)cc1,106%,104%,106%,99%,,99.1%,103%,101%,110%,106%,108%,103%,84.7%,110%,107%,99.7,104%,99.5%,95.7%,94%
